Test results as given in ChEMBL document CHEMBL3433997, “St. Jude Leishmania screening dataset” (2016).
Several values for one entry are separate records, joined by “and”; a condition that tells them apart may be missing. Equal entries are not always repeated.

Experiments:
Assay type in all cases: functional
[1] = molecular target: Solute carrier family 2, facilitated glucose transporter member 1 (Homo sapiens) (UniProt P11166); assay: ST_JUDE_LEISH: Cytotoxicity at 2uM final concentration against transgenic Leishmania Mexicana promastigotes LmGLUT1 that are glucose transport deficient and complemented with the human glucose transporter GLUT1. Activity is measured by DNA content using SYBR green in vitro
Sequence of Solute carrier family 2, facilitated glucose transporter member 1 (Homo sapiens) (P11166 whole entry): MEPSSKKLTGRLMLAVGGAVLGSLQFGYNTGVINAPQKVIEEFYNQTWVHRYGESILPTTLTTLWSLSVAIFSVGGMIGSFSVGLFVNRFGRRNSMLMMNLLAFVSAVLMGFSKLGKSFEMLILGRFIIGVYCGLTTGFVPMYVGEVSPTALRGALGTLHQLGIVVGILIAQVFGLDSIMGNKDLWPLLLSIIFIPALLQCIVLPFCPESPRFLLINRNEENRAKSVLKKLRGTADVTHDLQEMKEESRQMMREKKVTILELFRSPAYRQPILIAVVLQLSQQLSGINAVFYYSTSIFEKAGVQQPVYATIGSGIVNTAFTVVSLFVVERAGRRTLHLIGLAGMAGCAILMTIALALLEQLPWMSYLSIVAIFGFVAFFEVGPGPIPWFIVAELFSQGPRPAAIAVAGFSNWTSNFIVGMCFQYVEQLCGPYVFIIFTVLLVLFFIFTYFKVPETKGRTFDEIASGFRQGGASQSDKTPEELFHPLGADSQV

[2] = molecular target: Hexose transporter 1 (Plasmodium falciparum) (UniProt O97467); assay: ST_JUDE_LEISH: Cytotoxicity at 2uM final concentration against transgenic Leishmania Mexicana promastigotes LmPfHT that are glucose transport deficient and complemented with the Plasmodium falciparum hexose transporter. Activity is measured by DNA content using SYBR green in vitro
[3] = molecular target: Glucose transporter (Leishmania mexicana) (UniProt O61059); assay: ST_JUDE_LEISH: Cytotoxicity at 2uM final concentration against transgenic Leishmania Mexicana promastigotes LmGT2 that are glucose transport deficient and complemented with the L. Mexicana glucose transporter 2. Activity is measured by DNA content using SYBR green in vitro

| SMILES | inhibition [1] | inhibition [2] | inhibition [3] |
| --- | --- | --- | --- |
| O=C(/C=C/c1ccc(Cl)c(Cl)c1)N1CCC(CN2CCC(c3c(Br)[nH]c4ccccc34)CC2)CC1 | 2.44% | 0.45% | 0.55% |
| O=C(/C=C/c1ccc(Cl)c(Cl)c1)N1CCC(CN2CCC(c3c[nH]c4cc5c(cc34)OCO5)CC2)CC1 | 5.54% | 4.93% | 3.71% |
| CN1CC=C(c2c[nH]c3ccc(Sc4ccccc4)cc23)CC1 | 1.74% | 2.9% | 3.42% |
| O=C(/C=C/c1ccccc1Cl)NC1CCC(CN2C3CCC2CC(c2c[nH]c4ccccc24)C3)CC1 (configuration not stated) | 2.84% | -0.31% | 5.5% |
| CCCC(=O)c1c(O)c2ccccc2oc1=O | 6.46% | 7.19% | 5.83% |
| C#CCN1CCC2=C(C1)c1c(O)cc(C(C)C(C)CCc3ccc(F)cc3)cc1OC2(C)C (configuration not stated) | 0.45% | -1.07% | -1.42% |
| CC[C@H]1CN2CC[C@H]1C[C@H]2[C@H](O)c1cc(-c2cccc(F)c2)nc2ccc(OC)cc12 | 8.98% | 7.25% | 5.44% |
| O=C(NC1CCN(CCc2c[nH]c3ccc(F)cc23)CC1)c1ncc(-c2ccccc2)[nH]1 | 4.04% | 4.4% | 3.98% |
| CS(=O)(=O)Nc1ccc2[nH]cc(C3CCN(CC4CCC(NC(=O)/C=C/c5ccccc5Cl)CC4)CC3)c2c1 (configuration not stated) | -1.96% | 1.23% | -0.23% |
| CC(C)N(C)C(=O)n1cnc(S(=O)(=O)C2CC3CCC2C3)n1 (configuration not stated) | 2.26% | 1.45% | -0.84% |
| CC[C@H]1CN2CC[C@H]1C[C@H]2[C@H](O)c1cc(-c2ccc(SC)cc2)nc2ccc(OC)cc12 | 4.44% | 4.13% | 7.64% |
| CC(C)(C)c1cc(/C=C/C(=O)NC2CCC(CN3CCC(c4c[nH]c5ccccc45)CC3)CC2)cc(C(C)(C)C)c1O (configuration not stated) | 2.87% and 2.94% | 0.49% and 5.11% | -0.51% and 1.19% |
| CC[C@H]1CN2CC[C@H]1C[C@H]2[C@H](O)c1cc(Cl)nc2ccc(OC)cc12 | 2.23% | 1.71% | 1.61% |
| Cc1ccccc1CNCC(O)c1cccc(C(F)(F)F)c1 (configuration not stated) | 1.72% | 2.2% | -1.33% |
| CCCCCC(C)C(C)c1cc(O)c2c(c1)OC1(C(C)C)CC(O)C(C)C2C1 (configuration not stated) | 5.93% | 5.5% | 6.4% |
| CC[C@H]1CN2CC[C@H]1C[C@H]2[C@H](O)c1cc(-c2cccc(Cl)c2)nc2ccc(OC)cc12 | 9.7% | 9.03% | 10.7% |
| CC(Cc1ccc(S(=O)(=O)N(C(C)C)C(C)C)cc1)NCC(O)c1cccc(C(F)(F)F)c1 (configuration not stated) | -0.77% | 2.53% | 1.68% |
| CC[C@H]1CN2CC[C@H]1C[C@H]2[C@H](O)c1cc(-c2ccc(C)cc2)nc2ccc(OC)cc12 | 1.44% | 0.47% | -0.1% |
| CC(C)/C(=C(/F)CN1C(=O)C(NC(=O)c2cc3ccccc3[nH]2)C(=O)N(c2ccccc2)c2ccccc21)c1ccccc1 (configuration not stated) | -0.35% | -0.22% | -1.01% |
